KB-3-1 tox: qHTS assay for MDR1-selective chemotherapeutics: Primary screen using the parental adenocarcinoma cell KB-3-1 | KB-3-1 viability, CellTiter-Glo ATP luminescence, 72 h | Potency, µM (doses to about 46.1 µM), hits mostly cytotoxic | 1.4% of 400,000 active | AID 1347075, 2019; further: nearly all actives have a fitted effect of over 60% in size
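Multi-concentration cytotoxicity screen in KB-3-1 cells grown in DMEM lacking phenol red with 10% FBS. After 72 h at 37 °C with compound, ATP-dependent luminescence was recorded.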
TDP1 cell CPT: qHTS for Inhibitors of human tyrosyl-DNA phosphodiesterase 1 (TDP1): qHTS in cells in presence of CPT | AID 686979, 2013 | 12% of 420,000 active | Potency, µM (doses to about 46.2 µM), inactives show top-dose activity change, negative = growth inhibition, most hits filed as inhibitors | chicken DT40 Tdp1-/-;hTDP1 cells + 20 nM CPT, ATP luminescence, 48 h; further: nearly all actives have a fitted effect of over 55% in size
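Cell growth measured by CellTiter-Glo luminescence after a minimum 48 h, 37 C compound exposure with 20 nM CPT in Tdp1-knockout DT40 cells stably expressing hTDP1, seeded 400/well; qHTS titration format.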
HT1080NT lethal: qHTS for induction of synthetic lethality in tumor cells producing 2HG: qHTS for the HT-1080-NT fibrosarcoma cell line | HT-1080-NT fibrosarcoma viability, CellTiter-Glo ATP luminescence, 48 h | Potency, µM (doses to about 46.1 µM), inactives show at the highest dose activity, negative = less viability, actives largely listed as cytotoxic | 1.6% of 360,000 active;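 further: NT is the 2HG producing partner of a matched IDH1 knockdown line; 0% = DMSO-treated cells and -100% = media-only wells without cells; nearly all actives have a fitted effect of over 55% in size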
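Read-out is CellTiter-Glo luminescence after 10 minutes at room temperature, following 48 hours' compound treatment of HT-1080-NT cells (750 cells/well, RPMI, 5% FBS, 37 degrees C).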
TDP1 cell noCPT: qHTS for Inhibitors of human tyrosyl-DNA phosphodiesterase 1 (TDP1): qHTS in cells in absence of CPT | DT40 Tdp1-/- hTDP1 cells, no CPT, ATP luminescence, 48 h | Potency, µM (series often up to 46.2 µM), inactives show top-dose activity change, negative = growth inhibition, hits mostly inhibitors | 15% of 420,000 active; further: nearly all actives have a fitted effect of over 55% in size
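Stably hTDP1-transfected Tdp1-null chicken DT40 cells were treated with library compounds minus camptothecin and grown for at least 48 hr at 37 °C, after which cellular ATP was quantified by luminescence.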
HT1080 IDH1KD tx: qHTS for induction of synthetic lethality in tumor cells producing 2HG: qHTS for the HT-1080-IDH1KD cell line; HT-1080 IDH1 knockdown viability, ATP luminescence, 48 h; Potency, µM (highest dose often 46.1 µM), for inactives: top-dose activity, negative = toxicity, hits mostly cytotoxic; 2% of 360,000 active;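 further: 0% = DMSO wells and -100% = cell-free medium wells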
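IDH1KD HT-1080 cells, 750/well, RPMI + 5% FBS; compound pinned after 2 h settling; 48 h, 37 °C; CellTiter-Glo luminescence; % activity normalised to DMSO and no-cell wells; curves fitted, classed by r2 and efficacy.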
KB-V1 cytotox: qHTS assay for MDR1-selective chemotherapeutics: Primary screen using the drug-selected MDR subline cells KB-V1 | KB-V1 MDR cells viability, CellTiter-Glo, 72 h | Potency, µM (top dose mostly 46.1 µM), actives largely listed as cytotoxic | 3.4% of 400,000 active | AID 1347076, 2019; further: nearly all actives have a fitted effect of over 60% in size
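Potencies derive from concentration-effect curves fitted to normalized luminescence (CellTiter-Glo) of KB-V1 cells treated for 72 h at 37 degrees C in phenol-red-free DMEM containing 10% FBS.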
Numbers without * were called inactive; i = inactive; ? = inconclusive; / = no result shown; [ ] = another dose, or the depositor's remark. The list is not random: actives were taken first. Their share in the collection is about 19%. The call rests on the fitted dose curve; in most records, active means well fitted curve in the direction sought with a large enough effect; inconclusive means small, poorly fitted or top-dose-only effect, or another doubt; inactive means no such curve, though single readings can be large; an effect the other way counts as inactive or inconclusive. Unless noted, on the % scale 0 is the no-effect control and ±100 the full control effect; potency means the concentration at half of the fitted maximal effect.

SMILES	KB-3-1 tox	TDP1 cell CPT	HT1080NT lethal	TDP1 cell noCPT	HT1080 IDH1KD tx	KB-V1 cytotox
CC(=O)C1=CCC(c2ccc(Cl)cc2)N(S(=O)(=O)c2ccccc2)C1 (stereo not given)	?	20.6µM*	-28.3%	18.4µM*	-20.9%	i
COc1ccc(NC(=O)CSc2nnc(C3CCCCC3)n2N)c(OC)c1	i	-3.5%	6.3%	11.7%	11.6%	i
O=C(CCOc1ccccc1)NO	/	10µM*	-0.6%	11.2µM*	-1.7%	/
COc1ccccc1C(=O)N/C(=C\c1cn(S(=O)(=O)N(C)C)c2ccccc12)C(=O)N1CCN(C)CC1	i	25.9µM*	-2.4%	?	-0.4%	i
COc1cc(-c2nn3c(COc4ccccc4)nnc3s2)cc(OC)c1OC	i	-13.0%	-13.7%	-25.7%	-4.6%	5.17µM*
CCOC(=O)c1sc(NC(=O)CN2CCN(c3ccc(OC)cc3)CC2)nc1C	i	21.6%	-3.5%	-27.3%	5.5%	?
CN(CC(=O)Nc1cccc(F)c1)C(=O)/C=C/c1cc(Br)ccc1OC(F)F	i	4.61µM*	-9.2%	5.8µM*	0.1%	?
COc1ccc(S(=O)(=O)N(Cc2ccccc2)Cc2nc(-c3ccccc3)no2)cc1	i	14.6µM*	7.2%	18.4µM*	12.5%	i
Cc1ccc(/C=C/C(=O)Nc2cccc3cccnc23)o1	i	11.6µM*	0.2%	11.6µM*	1.9%	?
CC(=O)Oc1ccc(N(C(C)=O)S(=O)(=O)c2ccccc2)c2ccccc12	i	20.6µM*	?	?	-9.9%	i
C/C(Cn1cnc([N+](=O)[O-])n1)=N\NC(=O)c1ccncc1	i	-25.3%	-2.1%	10.5%	12.4%	?
CC(C)N(Cc1ccccc1)C(=O)COC(=O)C1CCCCC1	i	4.5%	1.9%	-4.9%	7.2%	i
CCC(=O)N1CCN(c2nc3ccc(Br)cc3s2)CC1	i	?	?	18.4µM*	?	i
C[C@@H]1CC[C@@]2(OC1)O[C@H]1C[C@H]3[C@@H]4CC[C@H]5C[C@@H](O)CC[C@]5(C)[C@H]4CC(=O)[C@]3(C)[C@H]1[C@@H]2C	/	17.2%[21.1 µM]	/	-10.2%[21.1 µM]	/	/
Cc1cccc(C)c1-n1nnnc1C1(C)CCC(=O)N1CC1CCCCC1 (stereo not given)	i	?	-0.2%	?	-12.5%	?
COc1ccc(-c2nsc(NC(=O)c3oc4ccccc4c3C)n2)cc1	/	?	/	-28.5%	/	/
COc1ccc(-c2csc3ncnc(Nc4ccccc4)c23)cc1	i	-13.2%	/	-24.2%	/	i
CC(=O)NC1(C)CCC2CC1C(C)=NC2(C)C (stereo not given)	i	3.3%	?	3.6%	5.7%	i
CC(=O)NC(c1ccc(Cl)cc1)c1ccc2cccnc2c1O (stereo not given)	i	4.11µM*	?	2.59µM*	?	?
COc1ccc(Cn2c(C(=O)O)c(CNCc3ccc(C)o3)c3ccc(C)cc32)cc1	?	?	/	?	/	i
CCN1C(c2ccccc2)=C(c2ccccc2)S/C1=C/C=C1\SC(=S)N(C)C1=O	i	10.3µM*	-9.2%	10.3µM*	-1.0%	?
COc1ccc(NC(=O)c2oc3ccccc3c2NC(=O)c2cc3ccccc3o2)c(OC)c1	i	16.7%	/	-18.5%	/	?
CC(=O)Oc1ccccc1N(C(C)=O)S(=O)(=O)c1ccc(C)cc1	i	-11.6%	-5.9%	-2.1%	-3.2%	i
CCOC(=O)Nc1ccc2nc(N3CCCCCC3)sc2c1	i	3.66µM*	?	2.59µM*	8.2µM*	?
CC(=O)Nc1ccc(S(=O)(=O)NCCc2ccccn2)cc1	i	2.1%	13.2%	-2.1%	16.4%	i
SMILES	KB-3-1 tox	TDP1 cell CPT	HT1080NT lethal	TDP1 cell noCPT	HT1080 IDH1KD tx	KB-V1 cytotox
O=C(Nc1nnc(-c2ccncc2)s1)Oc1ccc2ccccc2c1	?	/	/	/	/	i
Cc1ccc(-c2nn(C)c(=O)c3ccccc23)cc1CNC(=O)CN1CCOCC1	i	?	-0.6%	?	3.4%	i
CCc1cc(C(=O)N/N=C/c2ccc(OC)cc2)c2ccccc2n1	?	7.31µM*	?	3.26µM*	?	?
O=C(CCn1nc(-c2ccccc2)ccc1=O)N1CCOCC1	i	-6.7%	-2.1%	-18.8%	2.2%	i
Cc1ccc(S(=O)(=O)c2nc(-c3cccs3)oc2SCC(N)=O)cc1	i	-2.1%	-17.2%	-12.5%	-1.2%	i
Cc1cccc(N2CCN(C(=O)COc3ccc4c(c3)CCC4)CC2)c1C	?	-1.5%	0.2%	-6.1%	-4.1%	20.6µM*
COc1cccc(CNC(=O)CN2C(=O)COc3ccc(S(=O)(=O)N4CCC(C)CC4)cc32)c1	i	-25.7%	-9.4%	-6.1%	-0.7%	i
COc1ccc([C@H]2/C=C\CN(C(=O)c3ccc(C)cc3)[C@@H](C)C(=O)N2Cc2ccc(F)cc2)cc1	?	?	?	20.6µM*	?	?
CCN(CC)C(=O)CC(c1ccc(N(C)C)cc1)c1c(OC)cc(OC)c2ccc(=O)oc12 (stereo not given)	i	?	3.1%	-24.2%	-0.3%	i
COc1cccc2c1Oc1ncccc1N(C(=O)CCC(=O)NCc1ccc(N(C)C)cc1)C2	i	?	/	-18.4%	/	i
COc1ccc(Cc2c(-c3ccccc3)nc3ccc(Br)cn23)c(C)c1	?	20.6µM*	?	20.6µM*	?	i
CCn1c(CNc2ccc(OC)cc2)nnc1SCC(=O)N1CCCc2ccccc21	i	-20.2%	-7.0%	-20.6%	-2.2%	i
COc1cccc(/C=N/Nc2ncnc3scc(-c4ccccc4)c23)c1OC	i	?	20µM*	18.4µM*	11.2µM*	i

Assay outcomes: PubChem, National Center for Advancing Translational Sciences (NCATS)
